From the supplement of paper PMC11001985
Unmarked numbers belong to inactive results.

Molecular target: ACLY (lysine site: K991) (UniProt P53396)
Assay: lysine labeling ratio R10:1 (500 µM / 50 µM probe), SILAC-ABPP in living cells; higher = lower intrinsic lysine reactivity toward the probe, active = 2 or less
Settings: HeLa; probe concentrations 500 vs 50 µM
Experimental: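 Living HeLa cells (SILAC light/heavy) in PBS at room temperature were labeled with 50 µM versus 500 µM of the lysine-reactive, reductant-cleavable probe OPA-S-S-alkyne (SILAC labeling time not stated). Probe-modified peptides were CuAAC-biotinylated, captured on neutravidin and eluted with DTT/IAA, then quantified by LC-MS/MS. R = median peptide ratio per lysine (500/50 µM), combined over 3 forward and 3 reverse SILAC replicates. Ratios are capped at 20; R < 2 = hyper-reactive.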

ACLY (lysine site: K991), sequence (P53396 whole entry): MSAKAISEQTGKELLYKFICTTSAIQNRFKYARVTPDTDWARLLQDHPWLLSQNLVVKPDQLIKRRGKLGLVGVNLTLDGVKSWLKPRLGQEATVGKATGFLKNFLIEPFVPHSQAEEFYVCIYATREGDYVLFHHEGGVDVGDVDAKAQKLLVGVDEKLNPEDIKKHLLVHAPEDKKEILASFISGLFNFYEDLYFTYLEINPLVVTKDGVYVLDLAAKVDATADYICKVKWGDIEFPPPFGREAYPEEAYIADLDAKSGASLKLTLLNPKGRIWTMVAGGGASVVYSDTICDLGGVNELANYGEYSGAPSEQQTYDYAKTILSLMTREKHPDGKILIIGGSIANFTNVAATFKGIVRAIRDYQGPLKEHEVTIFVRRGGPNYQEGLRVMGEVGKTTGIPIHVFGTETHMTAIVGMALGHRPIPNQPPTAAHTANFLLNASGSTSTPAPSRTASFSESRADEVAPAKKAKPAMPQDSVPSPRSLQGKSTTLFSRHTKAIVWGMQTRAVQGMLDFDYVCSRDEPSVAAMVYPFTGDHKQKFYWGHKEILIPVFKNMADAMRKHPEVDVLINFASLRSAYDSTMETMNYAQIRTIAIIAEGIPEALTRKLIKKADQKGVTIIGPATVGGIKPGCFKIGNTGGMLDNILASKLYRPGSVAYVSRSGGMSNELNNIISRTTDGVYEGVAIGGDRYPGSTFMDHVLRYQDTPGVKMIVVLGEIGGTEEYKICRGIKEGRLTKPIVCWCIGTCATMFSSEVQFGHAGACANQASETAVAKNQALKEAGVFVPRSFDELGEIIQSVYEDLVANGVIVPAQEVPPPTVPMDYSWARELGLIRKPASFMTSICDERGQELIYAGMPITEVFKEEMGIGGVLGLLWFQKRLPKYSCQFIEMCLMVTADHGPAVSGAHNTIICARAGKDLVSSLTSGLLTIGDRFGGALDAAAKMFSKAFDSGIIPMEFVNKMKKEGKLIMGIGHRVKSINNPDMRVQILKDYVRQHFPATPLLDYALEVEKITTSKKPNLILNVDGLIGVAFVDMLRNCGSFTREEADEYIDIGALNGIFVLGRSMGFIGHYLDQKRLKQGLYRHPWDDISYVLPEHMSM

SMILES	lysine labeling ratio R10:1
C#CCNC(=O)CCSSCCC(=O)NCCc1ccc(C=O)c(C=O)c1	2.27
